Assay outcomes: PubChem, several laboratories
An excerpt weighted towards active compounds, which were near 1.4% of everything screened.
LANA-H2A inh = blocks KSHV LANA binding to histone H2A/H2B; 320,000 tested, 0.6% active; inhibition, % (concentration not given with the values); AID 2629; Q9QR71; cell-free LANA-H2A/H2B peptide, fluorescence polarization; in the data active = inhibition mostly above about 10%, no sharp cut-off; inactive = mostly below about 6.7%
A3G deaminase = blocks human APOBEC3G single-stranded DNA deamination; inhibition, % at 20 µM; AID 493012; 330,000 tested, 0.28% active; recombinant A3G, ssDNA deamination FAM/TAMRA fluorescence;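 active = inhibition of at least 40% at 20 µM, with no more than 30% in the related APOBEC3A deaminase screen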;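 also: plate controls were DMSO wells with A3G for no effect and wells lacking A3G enzyme for full effect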
HDAC3 inhib = blocks human histone deacetylase 3. O15379. recombinant HDAC3, fluorogenic peptide/trypsin coupled, fluorescence. 320,000 tested, 0.15% active. AID 2718. inhibition, % at 8.3 µM; in the data active = inhibition above about 26%, passing the limit was not always enough; inconclusive = no clear call, values can overlap the other calls
Target sequence (O15379 whole entry, looked up): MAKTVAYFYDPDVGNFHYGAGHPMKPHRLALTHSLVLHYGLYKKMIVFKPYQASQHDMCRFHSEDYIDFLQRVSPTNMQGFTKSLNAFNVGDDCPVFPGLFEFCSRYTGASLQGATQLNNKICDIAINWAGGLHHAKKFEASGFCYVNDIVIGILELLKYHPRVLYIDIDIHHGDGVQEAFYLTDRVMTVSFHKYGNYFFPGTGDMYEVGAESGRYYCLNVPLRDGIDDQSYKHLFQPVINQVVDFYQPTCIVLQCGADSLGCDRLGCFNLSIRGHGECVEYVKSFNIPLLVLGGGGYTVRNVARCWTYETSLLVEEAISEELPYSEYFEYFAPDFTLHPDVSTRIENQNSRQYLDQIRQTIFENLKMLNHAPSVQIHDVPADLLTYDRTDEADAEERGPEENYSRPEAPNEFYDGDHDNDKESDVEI
A3A deaminase = human APOBEC3A DNA deaminase inhibition; P31941; 330,000 tested, 0.41% active; inhibition, % at 20 µM; recombinant A3A, FAM/TAMRA ssDNA deamination fluorescence;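 active = at least 40% inhibition at 20 µM here, with at most 30% in a related deaminase screen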;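 also: plate controls were A3A with DMSO for no effect and wells lacking A3A enzyme for full effect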
Target sequence (P31941 whole entry, looked up): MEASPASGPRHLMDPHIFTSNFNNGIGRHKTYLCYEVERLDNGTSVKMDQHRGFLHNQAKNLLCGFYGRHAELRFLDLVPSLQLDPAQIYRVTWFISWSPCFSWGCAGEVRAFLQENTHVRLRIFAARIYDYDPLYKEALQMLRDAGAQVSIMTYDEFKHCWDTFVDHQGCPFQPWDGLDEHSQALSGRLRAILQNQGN
Active calls of the source: *.

How did CC(C)C[C@H](NC(=O)c1[nH]cnc1C(=O)Nc1ccc(CNC(=O)OC(C)(C)C)cc1)C(=O)OC(C)(C)C do in these assays?
LANA-H2A inh: 2; A3G deaminase: -2; HDAC3 inhib: 52*; A3A deaminase: -2

Results for CCOC(=O)C1C(=O)CC(C)(O)C(C(=O)OCC)C1/C=C/c1ccccc1 (stereo not given) ?
LANA-H2A inh: 82*

What do the screens show for `COC(=O)C(Cc1ccccc1)NC(=O)c1ccc(NS(=O)(=O)c2ccc3[nH]c(=O)[nH]c3c2)cc1` (stereo not given)?
LANA-H2A inh: 29*; A3G deaminase: -4; HDAC3 inhib: 7; A3A deaminase: 2

Results for CCCCNC(=O)Nc1nc(SCC(=O)OCC)n[nH]1 ?
LANA-H2A inh: -1; A3G deaminase: -7; HDAC3 inhib: 5; A3A deaminase: -3

What do the screens show for `COc1ccc(Nc2nc(-c3cccs3)nc3ccccc23)c(OC)c1`?
LANA-H2A inh: -5; A3G deaminase: -5; HDAC3 inhib: -6; A3A deaminase: -6

What do the screens show for `Cc1cc(NC(=S)Nc2ccccc2)ccc1Br`?
LANA-H2A inh: 22*; A3G deaminase: 2; HDAC3 inhib: 7; A3A deaminase: 1

What do the screens show for `CC(=O)c1ccc(NC(=O)CCCN2C(=O)C(c3ccccc3)Oc3cccnc32)cc1` (stereo not given)?
LANA-H2A inh: -3; A3G deaminase: 0; HDAC3 inhib: 12; A3A deaminase: 0

What do the screens show for `CCN(CC(=O)Nc1ccc(NC(C)=O)cc1)CC(=O)Nc1ccccc1C(=O)c1ccccc1`?
LANA-H2A inh: 10*; A3G deaminase: -2; HDAC3 inhib: 0; A3A deaminase: 3

What do the screens show for `Cc1ccc(C)c(NC(=O)CSc2cccc3cccnc23)c1`?
LANA-H2A inh: 17*; A3G deaminase: -6; HDAC3 inhib: -6; A3A deaminase: -7

Results for CC(C)(C)OC(=O)N1CCN(c2ccc(NC(=O)c3ccco3)cc2)CC1 ?
A3G deaminase: -11; A3A deaminase: -6

What do the screens show for `O=C(COc1ccc(Cl)cc1)NNC(=O)c1ccncc1`?
LANA-H2A inh: 39*; A3G deaminase: -1; HDAC3 inhib: 2; A3A deaminase: -2

How did COc1cccc(N(CC(=O)NCC2CCCO2)C(=O)CCC(=O)Nc2nccs2)c1 (stereo not given) do in these assays?
LANA-H2A inh: 29*; A3G deaminase: -1; HDAC3 inhib: 2; A3A deaminase: 2

How did O=C(Oc1cccc(-n2cnnn2)c1)c1ccco1 do in these assays?
LANA-H2A inh: -3; A3G deaminase: -5; HDAC3 inhib: 32*; A3A deaminase: -4

How did COc1cccc2cc(C(C)N(CCCN3CCOCC3)C(=S)Nc3cccc(C)c3)oc12 (stereo not given) do in these assays?
LANA-H2A inh: 13*; A3G deaminase: -9; HDAC3 inhib: 0; A3A deaminase: -10

Results for COc1cc(/C=C2\SC(=Nc3ccc(O)cc3)NC2=O)cc(OC)c1O ?
LANA-H2A inh: 11*; A3G deaminase: 1; HDAC3 inhib: 4; A3A deaminase: 0

How did CCCC(C(=O)NC1CCCC1)N(Cc1ccccc1)C(=O)c1snc(C(N)=O)c1N (stereo not given) do in these assays?
LANA-H2A inh: -1; A3G deaminase: -6; HDAC3 inhib: 6; A3A deaminase: 2

Results for COc1ccc(/C=C2\C(=O)NC(=S)N2C(=O)c2ccc(F)cc2)cc1 ?
LANA-H2A inh: active; HDAC3 inhib: 1

How did Cn1cccc1C(=O)NCCc1ccccc1 do in these assays?
LANA-H2A inh: 5; A3G deaminase: -12; HDAC3 inhib: -4; A3A deaminase: 4

What do the screens show for `CC(C)=CCC/C(C)=C/CNC(=O)C[C@H]1C[C@H](C(=O)N2CCOCC2)[C@@]2(CCC3CCCC3)c3[nH]c4cc(-c5ccco5)ccc4c3CCN2C1=O`?
A3G deaminase: 1; A3A deaminase: 0

What do the screens show for `Cc1ccc(N(C)S(=O)(=O)c2ccc(-c3ccc(=O)[nH]n3)s2)cc1C`?
LANA-H2A inh: 3; A3G deaminase: -2; HDAC3 inhib: 3; A3A deaminase: -2

What do the screens show for `COc1cc(-c2noc(C)c2C(=O)NCCCn2ccnc2)cc(OC)c1OC`?
LANA-H2A inh: -4; A3G deaminase: -6; HDAC3 inhib: -4; A3A deaminase: -3

What do the screens show for `CCN(CC(=O)NCc1cccs1)C(=O)COc1cccc(C(F)(F)F)c1`?
LANA-H2A inh: -1; A3G deaminase: -8; HDAC3 inhib: 0; A3A deaminase: -6

Results for C[C@H](NC(=O)c1ccccc1Cl)C(=O)OCc1cn2cc(Cl)ccc2n1 ?
LANA-H2A inh: 15*; A3G deaminase: -2; HDAC3 inhib: -2; A3A deaminase: 18

Results for COC(=O)C1CCN(C(=O)c2ccc(Cl)c(S(=O)(=O)NCc3cccnc3)c2)CC1 ?
LANA-H2A inh: 43*; A3G deaminase: -6; HDAC3 inhib: 0; A3A deaminase: -3

Results for CCOC(=O)C1=C(C)NC(=O)NC1c1ccc(-c2ccc(Cl)cc2)o1 (stereo not given) ?
LANA-H2A inh: -4; A3G deaminase: 0; HDAC3 inhib: 50*; A3A deaminase: 0

What do the screens show for `O=C(NNS(=O)(=O)c1ccccc1)c1cccs1`?
A3G deaminase: 0; A3A deaminase: 5

How did CCN(CC(=O)NCc1ccc(Cl)cc1)C(=O)c1sccc1C do in these assays?
LANA-H2A inh: -7; A3G deaminase: -8; HDAC3 inhib: 1; A3A deaminase: -4

What do the screens show for `Cn1c2ccccc2c2nnc(SCC(=O)Nc3cccc(O)c3)nc21`?
LANA-H2A inh: 4; A3G deaminase: -5; HDAC3 inhib: -1; A3A deaminase: -4

Results for COc1ccccc1NC(=O)COc1coc(CN2CCN(c3ccccc3)CC2)cc1=O ?
LANA-H2A inh: 0; A3G deaminase: -8; HDAC3 inhib: 0; A3A deaminase: 1

What do the screens show for `Cc1cccc2nc3ccccc3cc12`?
LANA-H2A inh: -3; A3G deaminase: -3; HDAC3 inhib: 2; A3A deaminase: 1

How did COc1cc(/C=C2/CCCC(C(=O)C(F)(F)F)=C2O)ccc1O do in these assays?
LANA-H2A inh: 1; A3G deaminase: -1; A3A deaminase: 6

What do the screens show for `Cc1cc(C)cc(NC(=O)CCCN2C(=O)C(c3ccccc3)Oc3cccnc32)c1` (stereo not given)?
LANA-H2A inh: 14*; A3G deaminase: 2; HDAC3 inhib: 3; A3A deaminase: -5

How did COc1ccc(C2=CC(c3cc(OC)c(OC)c(OC)c3)NC(=S)N2)cc1 (stereo not given) do in these assays?
LANA-H2A inh: 20*; A3G deaminase: 1; HDAC3 inhib: 7; A3A deaminase: -1

How did Fc1ccccc1-c1nc2ccccc2[nH]1 do in these assays?
LANA-H2A inh: -3; A3G deaminase: -7; HDAC3 inhib: -11; A3A deaminase: -1

What do the screens show for `CC(OC(=O)c1ccccc1O)C(=O)Nc1ccc(Cl)cn1` (stereo not given)?
LANA-H2A inh: 0; A3G deaminase: -9; HDAC3 inhib: 0; A3A deaminase: -2

What do the screens show for `Cc1ccc(C)c(N)c1`?
LANA-H2A inh: 9; A3G deaminase: -5; HDAC3 inhib: -5; A3A deaminase: -1
